Only some compounds are listed: those with a hit (about 6.5% of all), similar ones and a draw of the others.
FMDV antiviral: antivirals against foot and mouth disease virus | Potency, µM (highest dose often 57.9 µM), usual class: inhibitors | 410,000 tested, 1.2% active | FMDV antiviral cell-based qHTS | AID 1159524; calls by dose curve; tested in HEK293T cells; further: read-out not given here; nearly all actives have a fitted effect of over 45% in size
VACV mCherry inh: inhibitors of vaccinia virus infection (mCherry reporter signal). AID 720579. 310,000 tested, 0.63% active. Potency, µM (top dose mostly 36.5 µM), usual class: inhibitors. Vaccinia virus mCherry reporter infection, fluorescence; calls by dose curve; tested in A549 cells; further: nearly all actives have a fitted effect of over 35% in size
Lassa entry inh: Lassa virus entry inhibition; Lassa virus pseudotype entry inhibition, cell reporter; Potency, µM (titrated, usually from 37.9 µM), hits mostly inhibitors; 300,000 tested, 1.2% active; calls by dose curve; tested in HEK293 cells; further: nearly all actives have a fitted effect of over 50% in size
VACV Venus inh: inhibitors of vaccinia virus (Venus reporter) | Vaccinia virus Venus reporter expression, fluorescence | Potency, µM (top dose mostly 36.5 µM), usual class: inhibitors | 330,000 tested, 0.46% active; calls by dose curve; tested in A549 cells; further: nearly all actives have a fitted effect of over 30% in size
Marburg entry inh: inhibitors of Marburg virus binding or cell entry. Marburg virus pseudotyped entry inhibition, cell reporter. Potency, µM (doses to about 37.8 µM), usual class: inhibitors. 300,000 tested, 1.8% active; calls by dose curve; tested in HEK293 cells
HCMV inh: human cytomegalovirus inhibition | activity change, negative = inhibition, % at 57.5 µM | HFF cells, HCMV-luciferase reporter, 72 h; active compounds read low | 410,000 tested, 4.5% active; in the data active means activity change below about -60%; inconclusive means no clear call, values can overlap the other calls; inactive means above about -39%
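Human foreskin fibroblasts infected with luciferase-reporter HCMV at MOI 1 PFU/cell, compounds at two doses. Luciferase measured 72 h post infection; normalized to buffer-only basal and Salinomycin (10uM) controls.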
Hits are given with their value.

Screening O=C1Cc2cc(NS(=O)(=O)c3ccc([N+](=O)[O-])cc3)cc3c2N1CCC3 returned FMDV antiviral inactive, VACV mCherry inh 10µM, Lassa entry inh inactive, VACV Venus inh inconclusive, Marburg entry inh inactive and HCMV inh inactive.
For C=CCCCCCCCCCCC/C=C/C(O)COC(C)=O (stereo unspecified) the results were FMDV antiviral inactive, VACV mCherry inh inactive and VACV Venus inh inactive.
For O=C1C2C3C=CC(CC3)C2C(=O)N1c1ccccc1F (stereo unspecified) the results were FMDV antiviral inactive, VACV mCherry inh inconclusive, Lassa entry inh inactive, VACV Venus inh inactive, Marburg entry inh inactive and HCMV inh -63.
For CC(C)(C)c1cc(/C=C2\NC(=O)NC2=O)cc(C(C)(C)C)c1O the results were FMDV antiviral inactive and HCMV inh -83.
Screening Cc1ccc(Cl)cc1NC(=O)Cn1c(=O)n(CCC(=O)N2CCc3ccccc3C2)c(=O)c2ccccc21 returned FMDV antiviral inactive, VACV mCherry inh inactive, Lassa entry inh inconclusive, VACV Venus inh inactive, Marburg entry inh inactive and HCMV inh inactive.
For C[C@@H]1CN(S(=O)(=O)C(C)(C)C)[C@H](CCO)/C1=C\CCO the results were HCMV inh inactive.
For CN(C(=O)C(C)(C)C)c1ccc(OCC(=O)N2CCc3ccccc3C2)cc1 the results were FMDV antiviral inconclusive, VACV mCherry inh inactive, Lassa entry inh inconclusive, VACV Venus inh inactive, Marburg entry inh inactive and HCMV inh -82.
Screening CCOC(=O)N1CCN(C(=O)c2ccc(S(=O)(=O)Nc3ccc(C)cc3)cc2)CC1 returned FMDV antiviral inactive, VACV mCherry inh inactive, Lassa entry inh inconclusive, VACV Venus inh inactive, Marburg entry inh inconclusive and HCMV inh -69.
`CC(C)CO/N=C1/C[C@@H](O)[C@@H](O)[C@@H]2[C@@H]3C(=O)N(Cc4ccc5c(c4)OCO5)C(=O)[C@H]3CC[C@H]12` gave Marburg entry inh inactive.
Screening COc1ccc(-c2nsc3c(N4CCCCC4)ncnc23)cc1 returned FMDV antiviral inconclusive, Lassa entry inh inconclusive, Marburg entry inh inconclusive and HCMV inh -83.
Cc1ccsc1/C=N/NC(=O)c1cc(-c2ccncc2)nc2ccccc12 was read as FMDV antiviral inactive, VACV mCherry inh inconclusive, Lassa entry inh inconclusive, VACV Venus inh inconclusive, Marburg entry inh 0.58µM and HCMV inh -95.
`CN(C)c1ccc2cc(S(=O)(=O)O)cc(O)c2c1` gave FMDV antiviral inactive, VACV mCherry inh inconclusive, Lassa entry inh inactive, VACV Venus inh inactive, Marburg entry inh inactive and HCMV inh -100.
Cc1ccc(S(=O)c2ccc(NC(=O)C3CC3)cc2C#N)cc1 (stereo unspecified) was read as FMDV antiviral inconclusive, VACV mCherry inh inactive, Lassa entry inh inconclusive, VACV Venus inh inactive, Marburg entry inh inactive and HCMV inh -65.7.
Cn1c(-c2ccccc2)cnc1SCC(=O)N1CCCc2ccccc21 was read as FMDV antiviral inactive, VACV mCherry inh inactive, Lassa entry inh inactive, VACV Venus inh inactive, Marburg entry inh inactive and HCMV inh inconclusive.
Screening CC(=O)Nc1nc(-c2ccc3c(c2)CCO3)cs1 returned FMDV antiviral inactive and HCMV inh -76.2.
`CC(/C=C/c1ccccc1)=N\NC(N)=S` gave FMDV antiviral inactive, VACV mCherry inh 4µM, Lassa entry inh inactive, VACV Venus inh inconclusive, Marburg entry inh inconclusive and HCMV inh inactive.
For CCOc1ccc(CCNC(=O)c2cnc3sc(N(CC)CC)nn3c2=O)cc1OCC the results were FMDV antiviral inactive, VACV mCherry inh inactive, Lassa entry inh inactive, VACV Venus inh inactive and HCMV inh inactive.
COc1ccc(C2C=C(C34CC5CC(CC(C5)C3)C4)NC(=S)N2)cc1 (stereo unspecified) was read as FMDV antiviral inactive, Lassa entry inh inconclusive, Marburg entry inh 14.6µM and HCMV inh inactive.
`CCC(Oc1ccccc1)C(=O)Nc1ccccc1C(=O)N1CCN(C)CC1` (stereo unspecified) gave FMDV antiviral inactive, VACV mCherry inh inactive, Lassa entry inh inactive, VACV Venus inh inactive, Marburg entry inh inactive and HCMV inh inactive.
Screening COc1cccc(N2CCN(c3c4c(nc5ncnn35)CCC4)CC2)c1 returned FMDV antiviral 14µM, Lassa entry inh inactive, Marburg entry inh inactive and HCMV inh -86.
Screening Cc1ccc(CN2C3CCCC2CC(NC(=O)c2ccc(C)cc2)C3)cc1 (stereo unspecified) returned FMDV antiviral inactive, Lassa entry inh inconclusive, Marburg entry inh 13µM and HCMV inh inconclusive.
For O=C(NN1CCOCC1)c1cc(-c2ccc(Br)cc2)nc2ccccc12 the results were FMDV antiviral inactive, VACV mCherry inh inactive, Lassa entry inh inactive, VACV Venus inh inactive, Marburg entry inh inactive and HCMV inh -60.2.
Screening c1ccc(-c2csc3ncnc(NCCN4CCOCC4)c23)cc1 returned FMDV antiviral 22µM, VACV mCherry inh inactive, Lassa entry inh inactive, VACV Venus inh inconclusive, Marburg entry inh inactive and HCMV inh -77.
O=C(O)c1ccc(Nc2cc(Cl)c3nonc3c2[N+](=O)[O-])cc1 was read as FMDV antiviral 40µM, VACV mCherry inh inactive, Lassa entry inh inactive, VACV Venus inh inactive, Marburg entry inh inactive and HCMV inh inactive.
For C[C@H](O)CO[C@H]1[C@H]2O[C@H]3[C@H](O)[C@@H](O)[C@@H](O[C@H]4[C@H](O)[C@@H](O)[C@@H](O[C@H]5[C@H](O)[C@@H](O)[C@@H](O[C@H]6[C@H](O)[C@@H](OC[C@H](C)O)[C@@H](O[C@H]7[C@H](O)[C@@H](OC[C@H](C)O)[C@@H](O[C@H]8[C@H](O)[C@@H](O)[C@@H](O[C@@H]([C@@H]1O)[C@@H](CO)O2)O[C@@H]8CO)O[C@@H]7CO)O[C@@H]6CO)O[C@@H]5CO)O[C@@H]4CO)O[C@@H]3CO the results were FMDV antiviral inactive.
For Clc1ccc(Nc2ncnc3c2cnn3-c2ccccc2)cc1 the results were FMDV antiviral inactive, VACV mCherry inh inactive, VACV Venus inh inconclusive and HCMV inh inactive.
For Cc1cc(Br)cc(/C=N/NC(=O)c2ccc3c(c2)OCO3)c1O the results were FMDV antiviral inactive and HCMV inh -102.8.
For NC1N=CC(c2cc3ccccc3oc2=O)S1 (stereo unspecified) the results were Marburg entry inh inactive.
`OC(CN1CCOCC1)Cn1cnc2ccccc21` (stereo unspecified) gave FMDV antiviral inactive, VACV mCherry inh inactive, Lassa entry inh inactive, VACV Venus inh inactive, Marburg entry inh inconclusive and HCMV inh inactive.
For CSc1ccc(/C=C/c2nc3ccccc3n2S(=O)(=O)c2cccc(Cl)c2)cc1 the results were FMDV antiviral inactive, VACV mCherry inh inconclusive, Lassa entry inh inconclusive, VACV Venus inh inactive, Marburg entry inh inactive and HCMV inh -65.4.
COc1ccc(/C=N\NC(=O)c2ccc(-c3ccccc3)cc2)c(OC)c1OC was read as FMDV antiviral inactive, VACV mCherry inh inactive, Lassa entry inh inconclusive, VACV Venus inh inactive, Marburg entry inh inactive and HCMV inh inactive.
`Cc1c(/C=N/NC(=O)c2ccccc2O)c2ccccn2c1C(=O)c1ccc(F)cc1` gave FMDV antiviral 25µM, VACV mCherry inh inconclusive, Lassa entry inh inconclusive, VACV Venus inh inconclusive, Marburg entry inh 11µM and HCMV inh inactive.

High-throughput results (PubChem BioAssay)
